Dicer processing: inhibitors of human Dicer processing of pre-microRNA | Q9UPY3 | cat-ELCCA pre-miR-21 Dicer processing, chemiluminescence; active compounds read high | 6% of 47,000 active | z-score at 25 µM | AID 1347074; in the data active means z-score above about 3, passing the limit was not always enough;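 further: plate controls were vehicle for no effect and no enzyme for full effect; higher signal means more uncleaved substrate so more Dicer inhibition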
Numbers without * were called inactive. The full list was thinned out, with hits kept by preference.

SMILES	Dicer processing
COC(=O)C1=C(C)NC2=C(C(=O)CCC2)C1c1ccc(OC(C)=O)cc1 (stereo not drawn)	-0.26
CCCCOc1ccc(N2C(=O)C3CC(C)=C(C)CC3C2=O)cc1 (stereo not drawn)	0.63
O=C(Cc1cccs1)N1c2ccccc2Sc2ccccc21	0.57
CN(C)c1ccc(/C=C/c2nc3n(n2)C=COc2ccccc2-3)cc1	6.06*
CSc1ncnc2c1nnn2Cc1ccc(F)cc1	-0.29
Cn1c(=O)n(C)c2cc(S(=O)(=O)Nc3ccccc3O)ccc21	-0.21
COCCCNc1oc(-c2ccc(OC)cc2)nc1C#N	-0.93
N[C@@H](Cc1cc(I)c(Oc2ccc(O)c(I)c2)c(I)c1)C(=O)O	3.25*
O=C(O)c1cccc2c1NC(c1ccc(Br)cc1)C1CC=CC21 (stereo not drawn)	-0.72
COc1ccc(O)c(C2=NN3C(C2)c2cccc(OC)c2OC3c2cccc(F)c2)c1 (stereo not drawn)	1.73
NC(=O)c1c(NC(=O)COc2ccc(Br)cc2)sc2c1CCCC2	0.42
CC1CCC2C(=O)N(c3ccc(C(=O)OC(C)C(=O)c4ccccc4)cc3)C(=O)C2C1 (stereo not drawn)	3.14*
Cc1ccc(Cc2c(C)nc(N3CCCC3)[nH]c2=O)cc1	0.86
CN1CCN(Cc2c(O)ccc3c(=O)c(-c4ccccc4)coc23)CC1	2.02
c1ccc(Nc2nc(-c3ccccc3)nc3ccccc23)cc1	0.12
Cc1csc(Nc2cccc3ccccc23)n1	3.27*
CC1(C)CC(=O)C2=C(C1)Oc1ccccc1C2CC(=O)c1cccs1 (stereo not drawn)	1.82
CCn1c2ccccc2c2nnc(SCC(=O)c3ccccc3)nc21	1.58
Cc1csc(-c2nc(-c3cc(C(F)(F)F)cc(C(F)(F)F)c3)no2)c1Cl	-1.68
CCCc1cc(=O)[nH]c(SCC(=O)N2CCN(S(=O)(=O)c3ccc(C)cc3)C2)n1	0.12
CC(=O)Nc1cccc(Cl)c1SC(C)C	-0.63
O=S(=O)(NCc1ccc(F)cc1F)c1cc(Br)c(Br)s1	-0.15
Cc1ncn2cc(-c3ccc(Cl)cc3)[nH]c(=O)c12	-1.09
Cc1cccc(NC(c2ccccc2F)c2ccc3cccnc3c2O)n1 (stereo not drawn)	0.26
S=c1[nH]nc(-c2sc3ccccc3c2Cl)o1	-0.35
SMILES	Dicer processing
Cc1snnc1C(=O)Nc1c(C(C)(C)C)nn(C)c1C(C)(C)C	1.63
Cc1ccc(/C=C2\CSc3ccccc3C2=O)cc1	-0.69
CC1CCN(C(=O)C(C(=O)c2ccc(Br)cc2)n2ccccc2=O)CC1 (stereo not drawn)	-0.31
COc1ccc(CNCc2ccc(Br)cc2)c(OC)c1	0.88
C=CCc1ccc(Cc2ccc([N+](=O)[O-])cc2)c(OC)c1	2.98
COCCCN1C(=O)CS/C1=N\N=C\c1ccc(Cl)c(Cl)c1	-0.64
Fc1ccc(NCc2ccncc2)cc1	3.53*
CC1CCc2c(sc3ncn(CC(=O)O)c(=O)c23)C1 (stereo not drawn)	2.92
N[C@@H](Cc1ccc([N+](=O)[O-])cc1)C(=O)O	-0.81
O=C(Nc1nc2n(n1)C(c1ccc(Cl)cc1)C=C(c1ccccc1)N2)c1cccs1 (stereo not drawn)	1.63
O=C(Nc1cnc2ccccn2c1=O)c1ccccc1	-0.19
CN(C)CCCNc1sc(-c2ccccn2)c([N+](=O)[O-])c1[N+](=O)[O-]	0.03
Cc1ccc2ccc(C(Nc3ccccn3)c3ccccc3F)c(O)c2n1 (stereo not drawn)	11.5
O=C1CCCC2=C1C(c1ccc3c(c1)OCO3)c1c(nc(SCc3ccccc3Cl)[nH]c1=O)N2 (stereo not drawn)	1.82
N/C(=N\NC(=O)Nc1ccc(Cl)cc1)c1ccccn1	6.58
CSc1nnc2c(n1)OC(c1ccc(Br)cc1)Nc1ccccc1-2 (stereo not drawn)	5.43*
O=C1C=C(NCCc2ccccc2)CC(c2ccco2)C1 (stereo not drawn)	5.65*
N#CCC(=O)N(Cc1ccccc1F)C(=O)NC1CCCCC1	-2.09
CC(C)Oc1c(N2CCOCC2)c(=O)c1=O	5.3*
CCOc1ccc(C2c3c(oc4ccccc4c3=O)C(=O)N2c2ccccn2)cc1OCC (stereo not drawn)	1.68
Cc1cc(C)c(CN2C(=O)C(=O)c3ccccc32)cc1CN1C(=O)C(=O)c2ccccc21	3.61*
CCOC(=O)c1sc(N2C(=O)c3oc4cc(C)c(C)cc4c(=O)c3C2c2ccc(O)cc2)nc1C (stereo not drawn)	0.69
COc1cccc(C=NCCCC2C=NNC2=O)c1O (stereo not drawn)	5.17*
O=C(CSc1nc(O)cc(=O)[nH]1)Nc1ccccc1F	-3.46
CCOc1cc(C2c3c(oc4ccc(C)cc4c3=O)C(=O)N2Cc2ccc(OC)cc2)ccc1O (stereo not drawn)	3.15*
SMILES	Dicer processing
Cc1nc2c(cnn2-c2ccccc2)c(=O)n1/N=C/c1cccs1	2.05
Cc1cc(-c2nnc(C(F)(F)F)o2)ccc1-n1cccc1	-0.84
CSc1sc(C(=O)NNC(=O)c2ccc(Cl)cc2)cc1S(=O)(=O)C(C)C	2.41
OCc1nc2cc3ccccc3cc2[nH]1	-1.89
Cc1cccc(C)c1NC(=O)N(Cc1ccccc1)C(=O)CC#N	0.25
COc1c(Cl)cc(Cl)c(OC)c1C(N)=O	-0.4
O=C(c1cc2n(n1)C(C(F)(F)F)CC(c1ccc(Cl)cc1)N2)N1CCCC1 (stereo not drawn)	1.72
NC(=S)NNc1ccc(Cl)c(Cl)c1	2.32
COc1ccc(O)c(C2=NN3C(C2)c2ccccc2OC3c2ccc(F)cc2)c1 (stereo not drawn)	2.44
COc1ccccc1C1CCN(Cc2ccc(Cl)cc2Cl)CC1	-0.25
CCN(CC)C(=O)Cn1cc(C(=O)C2CC2)c2ccccc21	4.08*
Oc1ccccc1/C=N/NC(=S)NCCc1ccccc1	11.7
CC(=O)Nc1c(-c2ccccc2)oc2ccccc2c1=O	3.31*
O=[N+]([O-])c1ccc2c3c(ccc(Br)c13)CC2	3.34*
CC1(C)SC2(C(=O)c3ccccc3C2=O)N2C(=O)C3N(C(=O)C21)C1(SC3(C)C)C(=O)c2ccccc2C1=O (stereo not drawn)	-0.18
FC(F)(F)c1c2c(nc3c(-c4ccccc4)cnn13)CCC2	1.51
Cn1c(-c2ccc(Cl)cc2)cnc1SCC(=O)Nc1cc(Cl)cc(Cl)c1	-0.02
O=C1NCCCC1C(=O)NNC(=S)NCc1ccccc1 (stereo not drawn)	-1.14
O=C(O)[C@H]1CCCC[C@H]1C(=O)NCCC1=CCCCC1	-0.86
Cc1ccc(C(=O)CC(=O)c2ccc(C)cc2O)cc1	3.61*
Cc1cc(NC(=O)CCSc2nc(-c3ccco3)cc(C(F)(F)F)n2)n(-c2ccccc2)n1	1.16
Cc1ccccc1NS(=O)(=O)c1cccc2c(N(C)C)cccc12	-0.66
Cc1ccccc1NC(=S)N(Cc1ccc2c(c1)OCO2)c1ccc(F)cc1	1.68
Cc1csc(NC(=O)Nc2ccc(C(C)(C)C)cc2)c1-c1nc2ccccc2s1	-1.15
O=[N+]([O-])c1ccc(-c2csc(N3CCOCC3)n2)cc1	18.7
C=CCNc1nc(C2(C)CC3(CC(C)OC3=O)C(=O)O2)cs1 (stereo not drawn)	3.48*
